# Assay results taken from PubChem BioAssay AID2061306 (National Center for Advancing Translational Sciences (NCATS), 2025).
# Inconclusive results are not listed. The source made the active and inactive calls. The call rests on the fitted dose curve; in most records, active means well fitted inhibition curve with a large enough effect; inconclusive means small, poorly fitted or top-dose-only effect; inactive means flat fitted curve, though single readings scatter.
# Assay: Identification of antibody-drug conjugate (ADC) payloads which are substrates of ATP-binding cassette drug efflux transporters: ABCB1-HEK293-pcDNA cell line
# Settings: HEK293 empty-vector (pcDNA) control viability, CellTiter-Glo, 48 h
# Description: Antibody-drug conjugates (ADCs) feature an antibody recognizing a specific protein joined to a potent toxic payload. Numerous antibody-drug conjugates have received FDA approval; however, clinical resistance arises. Resistance mechanisms include decreased expression or mutation of the antibody target, impaired payload release, or increased expression of ATP-binding cassette (ABC) efflux transporters associated with multidrug resistance. We therefore sought to characterize the interaction of ABC multidrug transporters with ADC payloads. We performed a high-throughput screen with 27 common ADC payloads using cells lines expressing ABC transporters P-glycoprotein (P-gp, encoded by ABCB1) or ABCG2 (encoded by ABCG2). Confirmatory assays were also performed using cells transfected to express P-gp, ABCG2, or MRP1 (encoded by ABCC1). Several commonly used ADC payloads were substrates of P-gp, including calicheamicin gamma1, monomethyl auristatin E, DM1, and DM4. All the pyrrolobenzodiazepines tested - SJG136, SGD-1882, SG2057, and SG3199 - were substrates of P-gp, ABCG2, and MRP1. […] These findings highlight the risk of transporter-mediated resistance with certain ADC payloads and underscore the importance of selecting payloads that evade ABC transporter recognition in future ADC development.
# HEK-293 cells were transfected with empty vector (pcDNA) or vector containing the human ABCB1 (MDR-19), ABCG2 (R-5), or ABCC1 gene (MRP1) and were maintained in EMEM with 2 mg/mL G418 added to maintain transporter expression. The HeLa derivative KB-3-1 and the P-gp overexpressing KB-8-5-11 subline were maintained in DMEM; KB-8-5-11 additionally received 100 ng/mL colchicine. H460 parental cells were obtained from the Division of Cancer Treatment and Diagnosis Tumor Repository, National Cancer Institute at Frederick, MD and were cultured in RPMI. The ABCG2 expressing subline H460 MX20 was generated by selecting H460 cells in 20 nM mitoxantrone. Media in all cases was supplemented with 10% FBS and 1% penicillin-streptomycin. We explored 27 common ADC payloads, in two orthogonal, paired cell line sets-a drug selected and transfected set for each transporter--to identify substrates of the ABC transporters P-gp and ABCG2. Compounds were sourced from Levena Biopharma (San Diego, CA), Selleck Chem (Houston, TX), ChemieTek (Indianapolis, IN), or Microsource Discovery Systems (Gaylordsville, CT). Screening was performed as previously described. Briefly, cells were plated at a density of 500 cells/well in 1536 well plates with compounds added using a 1536-head pin tool (Kalypsys, San Diego CA). Cells were incubated with cytotoxic drugs and processed with CellTiter Glo reagent (Promega, Madison, WI) to determine viability after 48 hours. P-gp substrates were identified by comparing compound activity between paired sets of low-expressing (sensitive) and over-expressing (resistant) cell lines.
row,Structure (SMILES),Potency
1,COc1ccc(C2=CN3C(=O)c4cc(OC)c(OCCCOc5cc6c(cc5OC)C(=O)N5C=C(c7ccc(N)cc7)C[C@@H]5C=N6)cc4N=C[C@H]3C2)cc1,1.3 nM (active)
2,COc1cccc2c1C(=O)c1c(O)c3c(c(O)c1C2=O)C[C@@](O)(C(=O)CO)C[C@@H]3O[C@H]1C[C@H](N)[C@H](O)[C@H](C)O1,29.8 nM (active)
3,CN(C)CCOc1ccc2[nH]c(C(=O)N3C[C@@H](CCl)c4c3cc(O)c3ccccc43)cc2c1,0.4 nM (active)
4,CC(C)(C)OC(=O)Nc1ccc2[nH]c(C(=O)N3C[C@@H](CCl)c4c3cc(O)c3ccccc43)cc2c1,8.4 nM (active)
5,COC(=O)c1cc2c3c(cc(O)c2[nH]1)N(C(=O)c1cc2cc(OC)c(OC)c(OC)c2[nH]1)CC3CCl (stereo not given),0.4 nM (active)
6,COc1cccc2c1C(=O)c1c(O)c3c(c(O)c1C2=O)C[C@@](O)(C(=O)CO)C[C@@H]3O[C@H]1C[C@H]2[C@H](O[C@@H]3[C@@H](OC)OCCN32)[C@H](C)O1,0.0334 nM (active)
7,CCc1c2c(nc3ccc(O)cc13)-c1cc3c(c(=O)n1C2)COC(=O)[C@]3(O)CC,4.7 nM (active)
8,CCN(C(C)=O)[C@H]1CO[C@@H](O[C@H]2[C@H](O[C@H]3C#C/C=C\C#C[C@]4(O)CC(=O)C(NC(=O)OC)=C3/C4=C\CSSSC)O[C@H](C)[C@@H](NO[C@H]3C[C@H](O)[C@H](SC(=O)c4c(C)c(I)c(O[C@@H]5O[C@@H](C)[C@H](O)[C@@H](OC)[C@H]5O)c(OC)c4OC)[C@@H](C)O3)[C@@H]2O)C[C@@H]1OC,1.5 nM (active)
9,COc1cc2cc(c1Cl)N(C)C(=O)C[C@H](O)[C@]1(C)O[C@H]1[C@H](C)C1C[C@@](O)(NC(=O)O1)[C@H](OC)/C=C/C=C(\C)C2,2980 nM (active)
10,CCN[C@H]1CO[C@@H](O[C@H]2[C@H](O[C@H]3C#C/C=C\C#C[C@]4(O)CC(=O)C(NC(=O)OC)=C3/C4=C\CSSSC)O[C@H](C)[C@@H](NO[C@H]3C[C@H](O)[C@H](SC(=O)c4c(C)c(I)c(O[C@@H]5O[C@@H](C)[C@H](O)[C@@H](OC)[C@H]5O)c(OC)c4OC)[C@@H](C)O3)[C@@H]2O)C[C@@H]1OC,0.2 nM (active)
